Bioassay records from PubChem.
Sampled rows, rich in hits. Any-hit rate of the full collection: about 1.6%.
KCNQ2 pot: enhances the rat KCNQ2 potassium channel | O88943 | CHO-K1 KCNQ2, FluxOR thallium flux fluorescence; active compounds read high | B-score at 10 µM | 310,000 tested, 0.54% active;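 active means fluorescence ratio B-score at least 3 SD of library B-scores, with initial fluorescence B-score within 3 of them, cut at about 5.3 in these data; same plate scores as AID 2156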;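 further: B-score of peak minus minimum over baseline fluorescence ratio after K+ and Tl+ stimulus; positive B-score means potentiation of KCNQ2 with more thallium influx and brighter signal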
KCNQ2 block: inhibitors of rat KCNQ2 potassium channel; O88943; 310,000 tested, 1.1% active; B-score at 10 µM; AID 2156; CHO-K1 KCNQ2, FluxOR thallium flux, 20 min; active compounds read low;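 active means fluorescence ratio B-score at most minus 3 library SDs, with starting brightness B-score within 2 library SDs, cut at about -5.5 in these data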
An asterisk follows results filed as active; i = inactive; · = no result given.

SMILES	KCNQ2 pot	KCNQ2 block
COC(=O)c1ccc(Cl)c(NC(=O)CN(c2ccccc2)S(=O)(=O)c2ccc(OC)cc2)c1	·	i
CCC(=O)N(Cc1ccco1)c1nc(-c2ccc(OC)cc2)cs1	·	i
O=C(NCc1ccccc1Cl)c1cnccc1C(F)(F)F	7.4*	i
O=C1N=C(N2CCCC2C(=O)O)S/C1=C\c1ccco1 (stereo not drawn)	0.98	i
CCOC(=O)C1CCN(C(=O)CN2C(=O)COc3ccc(C(C)(C)C)cc32)CC1	1.9	i
O=C(NN1C(=O)c2ccccc2C1=O)c1ccc2c(c1)C(=O)N(CC1CCCO1)C2=O (stereo not drawn)	2.1	i
CCC(=O)N(CCc1ccccc1)Cc1cc2cccc(C)c2[nH]c1=O	·	i
CCOC(=O)N1CCN(Cc2cc(Cl)c3cccnc3c2O)CC1	15*	i
COc1cccc(C(C(=O)NCC2CCCO2)N(C(=O)Cn2nnc3ccccc32)c2ccc(NC(C)=O)cc2)c1OC (stereo not drawn)	0.19	i
O=S(=O)(c1ccccc1)c1ccc(N2CCCCCC2)cc1	·	i
O=S(=O)(c1ccccc1Cl)N1CCCC(c2nc(-c3cccnc3)no2)C1 (stereo not drawn)	0.89	i
COc1ccccc1C(=O)N/C(=C\c1cn(C)c2ccccc12)C(=O)N1CCOCC1	·	i
Cn1c(O)c(N=Nc2nc(-c3ccccc3)cs2)c2ccccc21	22*	i
O=C(CSCc1ccccc1)NCCc1ccc(F)cc1	0.15	i
COc1ccc(C)cc1NC(=O)CCCNC(=O)Cn1cnc2sc(C)c(C)c2c1=O	·	i
N#Cc1c(-c2ccccc2)c(-c2ccccc2)n(Cc2ccco2)c1NC(=O)c1cccs1	-6.3	-6.3*
CC(=O)NNC(=S)NC(=O)C(c1ccccc1)c1ccccc1	·	i
Cc1c(C=O)c2ccccn2c1C(=O)c1cccc([N+](=O)[O-])c1	·	i
O=C(CSc1nnc(-c2ccc3c(c2)OCO3)o1)Nc1ncc(C(F)(F)F)cc1Cl	1.6	i
CCCc1ccc(S(=O)(=O)N2CCN(Cc3ccco3)CC2)cc1	-5.9	-5.9*
COc1ccc(CC(=O)Nc2ccccc2N2CCCC2)cc1OC	0.83	i
C=C(C)COc1ccc(-c2ncncc2Oc2ccc(OC)cc2)c(O)c1	-5.8	-5.8*
Cc1ccc(C(C)NC(=O)C2CCCO2)cc1C (stereo not drawn)	0.75	i
COc1ccc(C(=O)c2c(-c3ccsc3)oc3ccc(-c4ccc(OC)cc4)cc23)cc1	1.4	i
O=C(CNC(c1ccccc1)c1ccccc1)Nc1ccccc1F	·	i
SMILES	KCNQ2 pot	KCNQ2 block
O=C(NC1CCCCC1)c1cccnc1Sc1ccccc1	·	i
O=C1OCCC1Sc1nc2ccccc2c(=O)n1Cc1ccc(F)cc1 (stereo not drawn)	6.3*	i
CC(C(=O)Nc1ccccc1F)N1CCN(C)CC1 (stereo not drawn)	·	i
Cc1nc(NC(=O)C2CC2)sc1C(=O)N1CCCCC1	1.2	i
CC1=NN(C(=O)c2ccc(Cn3nc(C)c(Br)c3C)cc2)C(O)(C(F)(F)F)C1 (stereo not drawn)	13*	i
S=c1[nH]c(-c2ccc(Cl)cc2)cs1	19*	i
C/C(=N\NC(=O)c1ccc(Cl)c(Cl)c1)c1ccccn1	·	i
CCOC(=O)C1=NN(C(=O)c2ccc(OC)cc2)C(O)(c2ccc(Cl)cc2)C1 (stereo not drawn)	16*	i
NNc1ccc2c(C(F)(F)F)cc(C(F)(F)F)nc2n1	0.33	i
CC(=O)Nc1ccc(NCc2ccc(C)s2)cc1	3.8	i
Cn1cccc1Cc1nnc(SCC(=O)NCc2ccccc2Cl)n1-c1ccc(F)cc1	-7.2	-7.2*
Cc1cccc(N=Cc2cc3c(cc2[N+](=O)[O-])OCO3)c1	-6.5	-6.5*
CSC1=C(C#N)C(CC(C)C)C2=C(CCCC2=O)N1 (stereo not drawn)	1.4	i
CCC(NS(=O)(=O)c1ccc(C)cc1)C(=O)N1CCOCCOCCOCCOCC1 (stereo not drawn)	0.02	i
Cc1ccnn1CCC(=O)O	·	i
NC(CSCc1cccc(Br)c1)C(=O)O (stereo not drawn)	-6	-6*
COc1cc(OC)cc(C(=O)Nc2ccc(N(C)C)c3ccccc23)c1	0.66	i
COc1ccccc1N(C)S(=O)(=O)c1ccc(C(=O)OCC(=O)N(C(C)C)C(C)C)cc1	2	i
O=C(CN(c1ccccc1)S(=O)(=O)c1ccccc1[N+](=O)[O-])N1CCCC1	2.3	i
CCc1ccc(C(=O)N/N=C/c2ccncc2)s1	1.2	i
CCc1ccc(OCC(=O)NNC(=O)c2ccc(NC(=O)C3CC3)cc2)cc1	·	i
COC(=O)CSc1nc(C2CC2)cc(C(F)(F)F)c1C#N	0.01	i
CC(Sc1nc2cc([N+](=O)[O-])ccc2n1-c1ccc(F)cc1)C(=O)NCc1ccc2c(c1)OCO2 (stereo not drawn)	-8	-8*
Cc1cc(C)c(S(N)(=O)=O)c(C)c1N(C)S(=O)(=O)c1ccc(Cl)cc1	1.1	i
Cc1ccc(S(=O)(=O)NC(=S)NC2CCCCC2)cc1	4.1	i
SMILES	KCNQ2 pot	KCNQ2 block
Cc1ccc(NC(=O)[C@H](Cc2c[nH]c3ccccc23)NC(=O)[C@@H]2Cc3ccccc3CN2)c(C)c1	-6.7	-6.7*
Cc1cccn2c(/C=N/OCc3ccc(F)cc3)c(-c3ccc(Cl)cc3)nc12	-6.6	-6.6*
CC(C)N1CCN(Cc2ccsc2)CC1CCO (stereo not drawn)	0.62	i
CCN1CCN(C(=O)/C=C/c2ccc(C)o2)CC1	·	i
CC(NC(=O)NC1CCCCC1)c1ccccc1 (stereo not drawn)	13*	i
CCc1cc(=O)oc2cc(C)cc(OC(C)C(=O)NCCCn3ccnc3)c12 (stereo not drawn)	·	i
Cn1nc([N+](=O)[O-])c(C(C#N)c2ccccn2)c(Cl)c1=O (stereo not drawn)	-5.8	-5.8*
CC(Sc1nc2ccccc2n1C)C(=O)NC(c1ccccc1)c1ccccc1 (stereo not drawn)	-6.1	-6.1*
COCCCNC(=O)c1ccccc1Oc1ccccc1	·	i
Cc1cc2cc(C(c3nnnn3C3CCCC3)N(Cc3cccnc3)Cc3ccco3)c(=O)[nH]c2cc1C (stereo not drawn)	-6	-6*
Cc1c(CC(=O)N2C[C@H]3C[C@@H](C2)c2cccc(=O)n2C3)c(=O)oc2cc3occ(C(C)(C)C)c3cc12	0.23	i
Cc1ccccc1OC1C(=O)N(Cc2ccc3c(c2)OCO3)C1c1sccc1C (stereo not drawn)	-6	-6*
CCOc1ccc(C(C(=O)NC2CCCCC2)N(C(=O)c2csnn2)C2CC2)cc1 (stereo not drawn)	·	i
COc1cccc(C(=O)N2CCn3c2nc2ccccc23)c1	-8.7	-8.7*
O=C(COc1c(F)c(F)c(C(F)(F)F)c(F)c1F)Nc1ccc(N2CCOCC2)c(Cl)c1	0.01	i
O=C(O)c1cc(N/N=C/C(Cl)=C/c2ccccc2)ccc1Cl	5.3*	i
Cn1cc([N+](=O)[O-])c(C(=O)NCc2cc3cc(Cl)ccc3[nH]2)n1	3.8	i
CC(=O)c1c(C)oc2ccc(NS(=O)(=O)c3ccc(C)cc3)cc12	0.34	i
COc1ccccc1NC(=O)CNC(=O)Cn1cnc2sc(C)c(C)c2c1=O	·	i
CCOc1cc(C(=O)OC(C)C(=O)Nc2ccc(NC(C)=O)cc2)ccc1OCC(=O)N1CCCCC1 (stereo not drawn)	·	i
COc1ccccc1N1CCN(C(=O)c2cc3c(s2)-c2ccccc2OC3)CC1	·	i
